For 94 compounds, activation results are on record in PubChem BioAssay AID2796 (The Scripps Research Institute Molecular Screening Center, 2010).

SMILES strings stand for the structures. Out of some 320,000 compounds screened, about 8,000 (2.5%) were called active. This is one part of a sample in which actives are shown more often than they occur. Cut-off read from the data, not from the text of the source: active = activation above about 47%; inactive = the rest.

In this test the target is Aryl hydrocarbon receptor (Homo sapiens) (UniProt P35869). Description: AHR activators, primary screen, cell-based, luminescence, luciferase reporter, human (AID 2796).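 Note: 0% = vehicle wells and 100% = reference agonist.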 The conditions noted are these: AHR-responsive luciferase reporter cells, at 5 µM, hits give high values. On the technique in general: A reporter such as luciferase makes a cellular process visible.
Aryl hydrocarbon receptor (Homo sapiens), sequence (P35869 whole entry, looked up): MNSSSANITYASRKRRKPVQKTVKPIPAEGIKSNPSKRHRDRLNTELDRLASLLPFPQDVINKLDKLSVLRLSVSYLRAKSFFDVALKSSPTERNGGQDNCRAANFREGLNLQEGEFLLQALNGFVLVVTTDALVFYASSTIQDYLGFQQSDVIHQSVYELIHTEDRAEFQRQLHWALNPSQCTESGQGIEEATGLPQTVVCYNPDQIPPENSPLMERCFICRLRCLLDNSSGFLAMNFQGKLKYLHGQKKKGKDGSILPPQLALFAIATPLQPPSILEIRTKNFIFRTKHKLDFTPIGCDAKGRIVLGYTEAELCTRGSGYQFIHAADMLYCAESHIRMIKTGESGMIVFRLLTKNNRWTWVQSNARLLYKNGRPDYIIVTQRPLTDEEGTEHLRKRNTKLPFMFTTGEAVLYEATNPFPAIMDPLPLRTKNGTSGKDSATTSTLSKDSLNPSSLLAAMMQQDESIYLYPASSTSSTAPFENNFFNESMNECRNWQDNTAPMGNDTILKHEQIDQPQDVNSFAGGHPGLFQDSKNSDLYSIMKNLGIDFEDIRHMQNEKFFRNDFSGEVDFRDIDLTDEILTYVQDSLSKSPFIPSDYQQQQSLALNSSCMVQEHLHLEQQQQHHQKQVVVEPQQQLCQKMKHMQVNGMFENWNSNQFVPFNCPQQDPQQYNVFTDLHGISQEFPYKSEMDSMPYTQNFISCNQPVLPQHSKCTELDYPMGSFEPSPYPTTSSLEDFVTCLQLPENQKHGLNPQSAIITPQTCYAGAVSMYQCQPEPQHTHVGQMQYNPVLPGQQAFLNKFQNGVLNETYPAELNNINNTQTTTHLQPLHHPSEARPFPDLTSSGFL
For `CSc1nc2sc3c(c2c(=O)[nH]1)CCc1ccccc1-3`, the activation was 74% (active). The figure for `NC(=O)C1(N2CCCCC2)CCN(C(=O)c2ccc(C#Cc3ccccc3)o2)CC1` is 0.68% (inactive); for `COc1ccc(CN2CN(C3CCCC3)CSC2=S)cc1` it is -1.37% (inactive). With `O=C(Nc1cc(S(=O)(=O)N2CCCCC2)ccc1Cl)C1COc2ccccc2O1` (centres undefined) the figure was 0.26% (inactive).

As for `Cc1ccc(Br)c(NS(=O)(=O)c2cccc(C(=O)N3CCNC(=O)C3)c2)c1`, the activation was 1.33% (inactive). The figure for `CCOC(=O)N1CCN(S(=O)(=O)N2CCCC(C(=O)NCCCN3CCC(C)CC3)C2)CC1` (centres undefined) is 0.65% (inactive); for `FC(F)(F)C1CCCN(c2nsc3ccccc23)C1` (centres undefined) it is 16.6% (inactive). The figure for `Cn1c(=NC(=O)C2CC2)sc2cc(F)cc(F)c21` is 69.9% (active); for `COc1ccc(Cl)cc1-n1c(=S)sc2c(=O)n(-c3ccc(F)cc3)c(SCC(=O)O)nc21` it is 3.11% (inactive); for `CC(=O)NC(=S)Nc1ccc(NC(=O)c2cccnc2)cc1` it is 0.34% (inactive). With `CCN(CC(=O)Nc1ccc(OC)cc1)C(=O)CSCc1ccc(C)cc1` the figure was 0.1% (inactive); with `CSc1ccccc1-c1nnc(-c2ccc(Cl)cc2)o1`, 52.9% (active).

`CCOC(=O)C1(Cc2ccccc2C)CCCN(C(=O)c2ccc(COC)o2)C1` (centres undefined): the activation is 20.8% (inactive). With `O=C(Cc1cccs1)Nc1cccc(-c2nc3ccccc3[nH]2)c1` the figure was 75.8% (active); with `COc1ccc(OC)c2sc(NC(=O)C3COc4ccccc4O3)nc12` (centres undefined), 50.9% (active). The figure for `O=C(c1c(F)cccc1F)N1CCN(c2ncc(Br)cn2)CC1` is 1.98% (inactive). The figure for `CCOC(=O)c1c(C)n(C)c2ccc(OC)c(NC(=O)CN3CCC4(CC3)OCCO4)c12` is 0.77% (inactive); for `COc1ccc(C(=O)O)cc1S(=O)(=O)NC1CCN(Cc2ccccc2)CC1` it is -0.69% (inactive).

In the case of `COc1ccccc1-c1sc2ccccc2c1-c1ccc(C(C)=O)cc1`, the activation was 42.1% (inactive).

As for `COc1cccc(NC(=O)COc2cc(C)cc3oc(=O)cc(C)c23)c1`, the activation is 12.3% (inactive). With `COCC1CCCN(Cc2nc(-c3ccc4c(c3)OCO4)no2)C1` (centres undefined) the figure was 52.6% (active); with `COc1cccc(/C=C/C(=O)Nc2ccc3c(c2)OCCO3)c1`, -3.92% (inactive). The figure for `COC(CNC(=O)c1ccc2c(c1)ncn2-c1cc(C)cc(C)c1)OC` is 1.33% (inactive); for `COC(=O)C1=C(C)N(c2ccc(C)cc2)/C(=C/c2ccc(O)cc2)C1=O` it is 2.06% (inactive). The figure for `CSc1ncccc1C(=O)Nc1nc2ccc(F)cc2s1` is 79.2% (active); for `Fc1ccccc1/C=N/n1c(-c2cccnc2)n[nH]c1=S` it is 5.29% (inactive). In the case of `CCOc1cccc(C(=O)Nc2cnn(Cc3ccccc3)c2)c1`, the activation was 47.8% (active). On to `COc1cccc(C(=O)Nc2cccnc2)c1OC`, for which the activation is 19.2% (inactive). As to `COc1ccc(CC(=O)Nc2nc(-c3ccc(F)c(F)c3)cs2)cc1OC`, the activation is -6.95% (inactive). Take `O=C1c2ccccc2C(=O)N1c1cccc2ccccc12`: the activation is 0.6% (inactive). The figure for `Cc1ccc(NC(=O)c2cnc(SCC(=O)NCC3CCCO3)n(C)c2=O)cc1` (centres undefined) is 16.3% (inactive); for `CC(C)C(=O)Nc1c(C(=O)c2ccc(F)cc2)oc2ccccc12` it is 132% (active); for `Cc1cc(C(=O)NNS(=O)(=O)c2ccccc2C(F)(F)F)nn1C(C)(C)C` it is 33.2% (inactive). With `Cc1cccc(NC(=O)/C=C/c2ccc3c(c2)OCO3)n1` the figure was -3.06% (inactive). In the case of `CC1=NNC(=O)C1CC(=O)N/N=C/c1ccncc1` (centres undefined), the activation was -0.52% (inactive).

Consider `Clc1ccc(CSc2nnc([C@@H]3CCCN3)o2)cc1`, for which the activation is 0.21% (inactive). The figure for `O=C(Nc1ccc(Cl)cn1)c1ccc2c(c1)OCCO2` is -5.76% (inactive); for `COc1ccc2nc(Nc3nc(-c4ccncc4)cs3)sc2c1` it is 107% (active); for `O=S(=O)(Nc1ccc(Oc2ncccn2)c(Cl)c1)c1ccc(F)cc1` it is -0.48% (inactive). On to `COC(=O)c1ccccc1NC(=O)CSc1nnnn1C`, for which the activation is 3.56% (inactive).

On to `CCc1cccc(C)c1NS(=O)(=O)c1cc(Br)cnc1N`, for which the activation was 3.17% (inactive). With `CC(=O)n1cc([C@H]2C=C(C(=O)N3CCOCC3)O[C@@H](OCc3ccc(CO)cc3)C2)c2ccccc21` the figure was 3.74% (inactive); with `COc1ccccc1NC(=O)[C@H](COCc1ccccc1)NC(=O)OC(C)(C)C`, 13.7% (inactive). The figure for `Cc1ccc(C(=O)NNC(=O)c2cc3cc4ccccc4nc3s2)cc1` is 64% (active). For `COc1cccc2cc(C(N)=O)/c(=N\NC(=O)c3ccccc3)oc12`, the activation is 8.63% (inactive). With `CCOC(=O)C1CCN(C(=O)CN2C(=O)NC(C)(c3ccc4cc(OC)ccc4c3)C2=O)CC1` (centres undefined) the figure was 0.29% (inactive); with `COc1ccc(C(C(=O)NCc2ccccc2)N(Cc2cccs2)C(=O)c2cnccn2)cc1` (centres undefined), -1.35% (inactive); with `CC(Sc1nnc(COc2ccccc2)n1-c1ccccc1)C(=O)O` (centres undefined), -2.4% (inactive). With `COc1cccc(OC)c1C(=O)Nc1sc2c(c1C(N)=O)CCCC2` the figure was 49.1% (active); with `CCOc1ccccc1NC(=O)CCS(=O)(=O)c1cccc2nsnc12`, 11.7% (inactive); with `CC(=O)Nc1cccc(-c2nc3ccccc3s2)c1C`, -9.79% (inactive). For `CC(C(=O)NCCc1ccc(S(N)(=O)=O)cc1)N1C(=O)CC(C)(C)Sc2ccccc21` (centres undefined), the activation is 1.77% (inactive). With `O=C(Nc1ccncc1)c1cc2ccccc2o1` the figure was 0.11% (inactive); with `Cc1ccc(S(=O)(=O)N2CCOCC2)cc1NC(=O)COC(=O)c1cnccn1`, 0.82% (inactive). With `CCCCC(=O)Nc1ccc(C(=O)Nc2cc(C(F)(F)F)ccc2Cl)cc1` the figure was 140% (active); with `CC1CC(C)(C)CC2(C1)NC(=O)N(CC(=O)Nc1nccs1)C2=O` (centres undefined), 2.2% (inactive). With `Cc1cccc(NC(=O)c2ccc3nsnc3c2)c1C` the figure was 10.3% (inactive); with `CCCOc1ccc(Cc2c(Cl)nc(SC)nc2NC)cc1`, 2.63% (inactive); with `O=C(Cc1c(F)cccc1Cl)Nc1ncc([N+](=O)[O-])s1`, 48.5% (active).

Regarding `CCc1nnc(NC(=O)/C=C/c2ccc(C)o2)s1`, the activation is 28.2% (inactive). The figure for `COc1ccc2c(Cl)c(C(=O)NCc3ccco3)sc2c1` is -3% (inactive). `COc1c(O)cccc1-c1nnn(CCC(=O)OCC(=O)c2ccccc2)n1`: the activation was 1.67% (inactive). The figure for `CCN(CC)CCN(C(=O)c1cc(Cl)sc1Cl)c1nc2cc3c(cc2s1)OCO3` is 72.1% (active); for `COc1ccccc1C(=O)N(Cc1ccc(C)o1)C1CCS(=O)(=O)C1` (centres undefined) it is -1.67% (inactive). With `CCc1ccc(N(C(=O)c2csnn2)C(C(=O)NC2CCCCC2)c2ccncc2)cc1` (centres undefined) the figure was 3.1% (inactive); with `CCN(CC)C(=O)Oc1ccc(Br)cc1C(=O)Nc1ccc(F)c(Cl)c1`, 86.6% (active); with `Cn1c(=O)n(C)c2cc(/C=N/NC(=O)c3cccc(Br)c3)ccc21`, 31.6% (inactive). The figure for `Cc1sc2ncn(CC(=O)NCCCC(=O)N3CCN(c4ccccc4F)CC3)c(=O)c2c1C` is -0.77% (inactive); for `CCOc1ccc(/C=C(/NC(=O)c2ccccc2)C(=O)NCCC(=O)O)cc1` it is 3.46% (inactive); for `Cc1c(C)c(C)c2[nH]c(=S)[nH]c2c1C` it is 52.1% (active).

For `COc1ccc(NS(=O)(=O)c2cc(NC(=O)c3ccc(S(=O)(=O)N(C)C)cc3)ccc2N2CCOCC2)cc1`, the activation is 0.52% (inactive). The figure for `Cc1ccc(NC(=O)CSCC(=O)Nc2sccc2C#N)cc1` is 25.5% (inactive); for `CCCn1cc(S(=O)(=O)c2ccc(C)cc2)c(=O)c2cc(OCC)ccc21` it is -2.12% (inactive). Take `O=C(CN1C(=O)NC2(CCCCCCC2)C1=O)NCc1ccc(F)cc1`: the activation is 2.09% (inactive).

On to `c1ccc2c(CNn3cnnc3)cccc2c1`, for which the activation is 0.98% (inactive). With `CCC(=O)Nc1sc(C(=O)Nc2ccccc2)c(C)c1C(=O)OC`, the activation was -2.8% (inactive). The figure for `O=S(=O)(NCCSc1ccccn1)c1ccc(Cl)cc1` is 0.03% (inactive); for `COc1ccc(/C=N\NC(=O)c2sc(N)nc2C)cc1OC` it is 77.3% (active). With `Cc1nnc(SCC(=O)NC(=O)NC2CCCC2)n1N` the figure was 1.5% (inactive); with `CCOC(=O)C1=C(COC(=O)[C@H](C)NS(=O)(=O)c2ccccc2F)NC(=O)NC1C` (some centres undefined), -0.94% (inactive). The figure for `NC(=O)c1ccccc1N=Cc1ccc2ccccc2c1` is 87.6% (active); for `CC(C)c1ccc(C2C(C#N)=C(N)Oc3c2oc(CO)cc3=O)cc1` (centres undefined) it is 1.15% (inactive).

As for `CCNC(=S)N1CCN(S(=O)(=O)c2ccc(Cl)s2)CC1`, the activation is -1.16% (inactive). For the compound `COc1cccc(NC(=O)[C@H](Cc2c[nH]c3ccccc23)NC(=O)[C@@H]2Cc3ccccc3CN2)c1`, the activation was 8.95% (inactive).

For `Cc1ccnc(-n2sc3ccccc3c2=O)n1`, the activation is 98.3% (active). The figure for `Cc1ccccc1N1C(=O)C(Oc2ccc(Cl)cc2)C1CNCC1CCCO1` (centres undefined) is -0.77% (inactive).

Turning to `COc1ccc2nc3n(c(=O)c2c1)-c1ccc(Cl)cc1C(=O)NC3Cc1ccccc1` (centres undefined), the activation was 1.56% (inactive). With `CCCCCOc1ccc(CSC2=NCCN2)cc1[N+](=O)[O-]` the figure was 6.95% (inactive); with `CC(C)c1ccc(NC(=S)NC2CC3C=CC2C3)cc1` (centres undefined), 7.48% (inactive); with `O=C(c1ccc(=O)oc1)N1CCC(C(O)(c2ccccc2)c2ccccc2)CC1`, 0.25% (inactive). With `COc1ccc2oc(-c3cccc(NC(=O)CSc4ccc(Cl)cc4)c3)nc2c1` the figure was 28.6% (inactive). Turning to `O=C(/C=C/Sc1ncn[nH]1)c1ccc(Cl)cc1`, the activation is 0.35% (inactive). For `CCCCOc1ccc(C(=O)NCC(=O)OCC(=O)N2CCN(S(=O)(=O)c3ccc(C)cc3C)CC2)cc1`, the activation is 0.36% (inactive).

As for `Cc1ncoc1C(=O)NCCC(c1ccccc1)c1ccccc1`, the activation was 2.07% (inactive).
